Active and inactive are the calls of the source. Rule as the data show it: active = fold change permeability below about 0.7 or above about 1.3; inactive = in between.
Experiment: modulators of brain endothelial barrier permeability, primary screen, cell-based, FITC-avidin fluorescence, HTS (AID 1963498); also: test concentration not given here
Settings: actives lie on both sides

Q: Which fold change permeability does the source give for `C[N+](C)(C)CCOP(=O)(O)OP(=O)([O-])OC[C@H]1O[C@@H](n2ccc(N)nc2=O)C(O)[C@H]1O` (some centres undefined) here?
A: The fold change permeability was 1.1 (inactive).

Q: For `NC(=O)NO`, which fold change permeability is on record?
A: Its fold change permeability is 1.1 (inactive).

Q: For `CCCn1c(=O)c2[nH]c(-c3ccc(S(=O)(=O)O)cc3)nc2n(CCC)c1=O`, which fold change permeability is on record?
A: The fold change permeability was 1.1 (inactive).

Q: With `O=C(OC1C[C@@H]2CC3C[C@H](C1)N2CC3=O)c1c[nH]c2ccccc12` (some centres undefined) as the compound, how does the fold change permeability read?
A: The fold change permeability was 0.8 (inactive).

Q: Which fold change permeability does the source give for `COc1ccc(/C=C/C(=O)Nc2ccccc2C(=O)O)cc1OC` here?
A: The fold change permeability was 1.4 (active).

Q: Which fold change permeability does the source give for `C#CCN(C)Cc1ccccc1` here?
A: The fold change permeability was 0.6 (active).

Q: For `O=C(S)S`, which fold change permeability is on record?
A: Its fold change permeability is 1.4 (active).

Q: Which fold change permeability does the source give for `CC#C[C@]1(O)CC[C@H]2[C@@H]3CCC4=CC(=O)CCC4=C3[C@@H](c3ccc(N(C)C)cc3)C[C@@]21C` here?
A: The fold change permeability was 0.8 (inactive).

Q: For `C[C@H](Cc1ccccc1)Nc1ncnc2c1ncn2[C@@H]1O[C@H](CO)[C@H](O)C1O` (some centres undefined), which fold change permeability is on record?
A: The fold change permeability was 1.3 (active).

Q: For `c1cnc(N2CCN(Cc3ccc4c(c3)OCO4)CC2)nc1`, which fold change permeability is on record?
A: The fold change permeability was 1 (inactive).

Q: For `CC(N)(Cc1ccc(O)c(O)c1)C(=O)O` (centres undefined), which fold change permeability is on record?
A: Its fold change permeability is 0.9 (inactive).

Q: Which fold change permeability does the source give for `CCn1c(=O)[nH]c2cc(Cl)c(Cl)cc21` here?
A: Its fold change permeability is 0.7 (active).

Q: With `CC(C)C[C@H](C(=O)O)c1cc(-c2ccc(C(F)(F)F)cc2)cc(-c2ccc(C(F)(F)F)cc2)c1` as the compound, how does the fold change permeability read?
A: The fold change permeability was 0.9 (inactive).

Q: With `CN(C)C(=O)/N=N/C(=O)N(C)C` as the compound, how does the fold change permeability read?
A: Its fold change permeability is 1 (inactive).

Q: For `CC1=C(C(=O)O)N2C(=O)[C@@H](NC(=O)[C@H](N)C3=CCC=CC3)[C@H]2SC1`, which fold change permeability is on record?
A: Its fold change permeability is 0.9 (inactive).

Q: With `O=C(O)c1ccc(-c2ccc(/C=C3\SC(=S)N(Cc4ccccc4)C3=O)o2)cc1` as the compound, how does the fold change permeability read?
A: Its fold change permeability is 2 (active).

Q: For `COc1ccc(CCN(C)CCCC(C#N)(c2cc(OC)c(OC)c(OC)c2)C(C)C)cc1OC` (centres undefined), which fold change permeability is on record?
A: Its fold change permeability is 0.9 (inactive).

Q: With `C[C@H](CSC(=O)c1ccccc1)C(=O)N1C[C@@H](Sc2ccccc2)C[C@H]1C(=O)O` as the compound, how does the fold change permeability read?
A: Its fold change permeability is 1 (inactive).

Q: With `C/C(=C\c1ccc(C(=O)O)cc1)c1ccc2c(c1)C(C)(C)CCC2(C)C` as the compound, how does the fold change permeability read?
A: Its fold change permeability is 1.7 (active).

Q: For `Clc1ccc2c(c1)C(N1CCNCC1)=Nc1ccccc1O2`, which fold change permeability is on record?
A: Its fold change permeability is 1.2 (inactive).

Q: For `CN1CCN(c2nc3cc(C(F)(F)F)ccc3n3cccc23)CC1`, which fold change permeability is on record?
A: Its fold change permeability is 1.7 (active).

Q: With `C[C@](N)(Cc1ccc(O)c(O)c1)C(=O)O` as the compound, how does the fold change permeability read?
A: Its fold change permeability is 0.8 (inactive).

Q: With `C[C@H](NC[C@H](O)CP(=O)(O)Cc1ccccc1)c1ccc(Cl)c(Cl)c1` as the compound, how does the fold change permeability read?
A: The fold change permeability was 1.1 (inactive).

Q: Which fold change permeability does the source give for `c1ccc(CN2CCC3(CCCc4ccccc43)CC2)cc1` here?
A: The fold change permeability was 1.6 (active).

Q: With `CC(N)(C(=O)O)c1ccc(C(=O)O)cc1` (centres undefined) as the compound, how does the fold change permeability read?
A: Its fold change permeability is 0.9 (inactive).

Q: With `CC1(C)SCCN(S(=O)(=O)c2ccc(OCC#CCO)cc2)[C@H]1C(=O)NO` as the compound, how does the fold change permeability read?
A: The fold change permeability was 1.1 (inactive).

Q: With `O=C(O)c1cccnc1Nc1cccc(C(F)(F)F)c1` as the compound, how does the fold change permeability read?
A: The fold change permeability was 0.9 (inactive).

Q: Which fold change permeability does the source give for `Nc1nc2[nH]cc(CCc3ccc(C(=O)N[C@@H](CCC(=O)O)C(=O)O)cc3)c2c(=O)[nH]1` here?
A: Its fold change permeability is 0.9 (inactive).

Q: With `CC(C)(N)C(=O)N[C@H](COCc1ccccc1)C(=O)N1CCC2(CC1)CN(S(C)(=O)=O)c1ccccc12` as the compound, how does the fold change permeability read?
A: The fold change permeability was 1.8 (active).

Q: With `OCCN1CCN(CCCN2c3ccccc3Sc3ccc(Cl)cc32)CC1` as the compound, how does the fold change permeability read?
A: The fold change permeability was 1.2 (inactive).

Q: Which fold change permeability does the source give for `C[C@]12CC[C@@H]3c4ccc(O)cc4CC[C@H]3[C@@H]1CCC2=O` here?
A: The fold change permeability was 0.9 (inactive).

Q: Which fold change permeability does the source give for `CC1=C(C(=O)Nc2ccc3[nH]ncc3c2)C(c2ccc(F)cc2)NC(=O)N1` (centres undefined) here?
A: Its fold change permeability is 1.2 (inactive).

Q: Which fold change permeability does the source give for `Cc1cccc(/C=C/c2ccccc2)n1` here?
A: Its fold change permeability is 1.2 (inactive).

Q: Which fold change permeability does the source give for `CC(C)c1nc(N(C)S(C)(=O)=O)nc(-c2ccc(F)cc2)c1/C=C/[C@@H](O)C[C@@H](O)CC(=O)O` here?
A: The fold change permeability was 0.9 (inactive).

Q: With `Nc1nc(N)c2nc(CNc3ccc(C(=O)N[C@@H](CCC(=O)O)C(=O)O)cc3)cnc2n1` as the compound, how does the fold change permeability read?
A: The fold change permeability was 0.9 (inactive).

Q: With `Fc1ccc([C@@H]2CCNC[C@H]2COc2ccc3c(c2)OCO3)cc1` as the compound, how does the fold change permeability read?
A: The fold change permeability was 1.2 (inactive).

Q: For `CC(/C=C1\SC(=S)N(CC(=O)O)C1=O)=C\c1ccccc1`, which fold change permeability is on record?
A: The fold change permeability was 1 (inactive).

Q: For `NCCCCN`, which fold change permeability is on record?
A: The fold change permeability was 0.9 (inactive).

Q: For `Cc1cn[nH]c1`, which fold change permeability is on record?
A: The fold change permeability was 0.8 (inactive).
